Results taken from PubChem BioAssay (Tox21).
Results filed as inconclusive are left out. Calls of active or inactive are those of the source. Unless noted, the call rests on the fitted dose curve; in most records, active means well fitted curve in the direction sought with a large enough effect in the repeat runs; inconclusive means weak or mixed curves; inactive means no such curve, though single readings can be large; an effect the other way counts as inactive or inconclusive.

How the values were obtained:
[1] = qHTS assay to identify small molecule agonists of the vitamin D receptor (VDR) signaling pathway - cell viability counter screen (AID 743224); further: series mostly up to about 63 µM; nearly all actives have a fitted effect of over 50% in size
Summary of the method: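 Here cell health was gauged by luminescent ATP detection (CellTiter-Glo, 30 min RT) in VDR-bla cells that had been incubated with test compounds for 16 h at 37C and 5% CO2.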

[2] = qHTS assay to identify small molecule agonists of the NFkB signaling pathway (AID 1159509; active means well fitted curve in the direction sought with a large enough effect in the signal ratio in the repeat runs, not every such curve was filed as active; the % refers to the signal ratio; further: series mostly up to about 61 µM)
Summary of the method: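 NFkB-bla ME-180 cells carry a beta-lactamase reporter under an NF-kB response element. They were plated overnight, then exposed to compounds for 5 h at 37 C. Read-out is LiveBLAzer FRET after 1.5 hr at room temperature (405 nm excitation; 460/530 nm emission).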

[3] = qHTS assay to identify small molecule agonists of the NFkB signaling pathway - cell viability counter screen (AID 1159515; calls by dose curve; further: series mostly up to about 61 µM; nearly all actives have a fitted effect of over 55% in size)
Summary of the method: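 5 hr compound treatment of NFkB-bla ME-180 cells (2,000/well, seeded overnight beforehand), followed by reporter substrate for 1.5 hr. CellTiter-Glo added afterward; luminescence after 30 min RT.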

[4] = qHTS assay to identify small molecule agonists of the endoplasmic reticulum stress response signaling pathway (AID 1159516; active means well fitted activation curve with a large enough effect in the signal ratio in the repeat runs, not every such curve was filed as active; the % refers to the signal ratio)
Summary of the method: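 Reporter HeLa cells (ESRE-beta-lactamase) underwent 5 hr compound incubation at 37 C and 5% CO2 in quantitative HTS format. Detection followed 2 hr of FRET substrate loading at room temperature.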

[5] = qHTS assay to identify small molecule antagonists of the retinoid-related orphan receptor gamma (ROR-gamma) signaling pathway - cell viability counter screen (AID 1159520); further: nearly all actives have a fitted effect of over 50% in size
Summary of the method: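 Tet-on ROR gamma CHO cells were given compounds for 2 hr, then doxycycline hyclate at 1 uM final, and incubated 16 hr at 37 C. Viability was measured as ATP content by CellTiter-Glo luminescence.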

[6] = target: Nuclear receptor ROR-gamma (Homo sapiens) (UniProt P51449); assay: qHTS assay to identify small molecule antagonists of the retinoid-related orphan receptor gamma (ROR-gamma) signaling pathway (AID 1159521;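 further: CHO cells with doxycycline inducible ROR-gamma driving an RORE luciferase reporter; top concentration of the series differs between compounds; nearly all actives have a fitted effect of over 50% in size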)
Summary of the method: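 CHO Tet-on RORγ, RORE-luc reporter. Cpd 2 h pre-incubation, then dox hyclate 1 uM final, 16 h, 37 C/5% CO2. ONE-Glo luminescence; decrease = antagonist.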

[7] = qHTS assay to identify small molecule agonists of the AP-1 signaling pathway - cell viability counter screen (AID 1159525; calls by dose curve; further: nearly all actives have a fitted effect of over 55% in size)
Summary of the method: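 AP-1-bla ME-180 cells in Opti-MEM with 0.5% dialyzed FBS, compound exposure 5 h at 37 C in 15-point titration. Viability read in the same wells as ATP content by CellTiter-Glo luminescence, normalised to tetra-n-octylammonium bromide and DMSO controls.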

[8] = qHTS assay to identify small molecule agonists of the AP-1 signaling pathway (AID 1159526; calls by dose curve)
[9] = qHTS assay to identify small molecule agonists of the RXR signaling pathway - cell viability counter screen (AID 1159529); further: series mostly up to about 77 µM; nearly all actives have a fitted effect of over 50% in size
Summary of the method: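 HEK 293T RXRa-bla cells, 2% CS-FBS; 5 h settle; cpd 16 h 37 C, 5% CO2; CellTiter-Glo 30 min RT, luminescence. Tetraoctyl ammonium bromide as positive control.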

[10] = qHTS assay to identify small molecule antagonists of the retinoic acid receptor (RAR) signaling pathway (AID 1159552; further: nearly all actives have a fitted effect of over 50% in size)
Summary of the method: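 Cells of the C3RL4 line were seeded, incubated overnight, then dosed with compounds in DMSO followed immediately by retinol (1 uM final). Six hours later luciferase detection reagent went in; signal was measured after 30 min at RT.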

[11] = qHTS assay to identify small molecule agonists of the retinoic acid receptor (RAR) signaling pathway (AID 1159553)
Summary of the method: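 Activation of retinol signaling was monitored via a RARE luciferase reporter in C3RL4 cells. After 6 hr compound treatment at 37 C, detection reagent was added for 30 min at room temperature before luminescence reading.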

[12] = qHTS assay to identify small molecule antagonists of the estrogen related receptor (ERR) signaling pathway - cell viability counter screen (AID 1224818);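 further: series mostly up to about 46 µM; viability measured after 17.5 h of compound exposure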
Summary of the method: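 In the same ERR cell assay, compound-treated wells (17.5 h, 37 C) were multiplexed with a fluorogenic viability reagent, CellTiter-Fluor, read after 30 min to flag cytotoxic substances.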

[13] = qHTS assay to identify small molecule antagonists of the estrogen related receptor signaling pathway with the pleiotropic PPARgamma coactivator (PGC) cell viability counter screen (AID 1224822; further: series mostly up to about 46 µM)
Summary of the method: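 Compounds in DMSO, with positive and negative controls, were applied to PGC/ERR cells (2,000/well) and left 17.5 h at 37 C before CellTiter-Fluor detection.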

[14] = target: Retinoic acid receptor RXR-alpha (Homo sapiens) (UniProt P19793); assay: qHTS assay to identify small molecule agonists of the RXR signaling pathway (AID 1159527; calls by dose curve; further: nearly all actives have a fitted effect of over 35% in size)
Chain of Retinoic acid receptor RXR-alpha (Homo sapiens) (P19793 whole entry, looked up): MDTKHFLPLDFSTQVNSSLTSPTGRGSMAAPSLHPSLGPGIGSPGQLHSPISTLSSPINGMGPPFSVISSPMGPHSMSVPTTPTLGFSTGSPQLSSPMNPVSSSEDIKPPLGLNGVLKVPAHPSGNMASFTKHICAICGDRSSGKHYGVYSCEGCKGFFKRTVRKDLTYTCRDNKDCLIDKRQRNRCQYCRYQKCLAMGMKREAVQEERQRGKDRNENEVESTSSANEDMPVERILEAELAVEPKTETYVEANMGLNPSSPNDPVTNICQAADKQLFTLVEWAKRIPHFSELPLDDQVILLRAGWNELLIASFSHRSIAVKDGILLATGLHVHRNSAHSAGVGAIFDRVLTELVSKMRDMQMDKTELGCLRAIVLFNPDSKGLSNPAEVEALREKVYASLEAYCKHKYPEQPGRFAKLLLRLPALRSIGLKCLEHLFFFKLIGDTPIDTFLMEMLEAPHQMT
Summary of the method: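 Read-out: beta-lactamase FRET ratio (405 nm excitation, 460 and 530 nm emission) after 2 hr substrate loading at room temperature. Cells were RXR-alpha-UAS-bla HEK 293T treated with compounds for 16 hr in 2% charcoal-stripped FBS medium.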

[15] = qHTS assay to identify small molecule antagonists of the retinoid acid receptor (RAR) signaling pathway - cell viability counter screen (AID 1159551); further: nearly all actives have a fitted effect of over 35% in size
Summary of the method: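 Seed C3RL4 cells; next day add compound, then retinol to 1 uM final; incubate 6 h at 37 C; add CellTiter-Glo; read luminescence after 30 min at RT.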

[16] = qHTS assay to identify small molecule antagonists of the vitamin D receptor (VDR) signaling pathway - cell viability counter screen (AID 743225); further: nearly all actives have a fitted effect of over 50% in size
Summary of the method: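 Read-out: CellTiter-Glo luminescence measured 30 min after reagent addition at room temperature. Cells were VDR-bla HEK 293T exposed 16 h at 37C, 5% CO2, to compound with 3 nM final calcitriol agonist.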

[17] = qHTS assay to identify small molecule agonists of the endoplasmic reticulum stress response signaling pathway - cell viability counter screen (AID 1159517; calls by dose curve)
Summary of the method: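 ESRE-bla HeLa cells, 1,500 per well, seeded overnight then treated with compounds for 5 hr at 37 C. After the beta-lactamase read, viability in the same wells is measured by CellTiter-Glo luminescence after 30 min at room temperature.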

Measured: Potency

NC(=O)c1ncn([C@@H]2O[C@H](CO)[C@@H](O)[C@H]2O)c1O
not listed: [14] | [15] | [16] | [17]
inactive: all other assays above

O=C1OC(=O)c2cc([N+](=O)[O-])ccc21
not listed: [9] | [10] | [11] | [12] | [13] | [16] | [17]
inactive: all other assays above

CCCCCCCCCCCCI
not listed: [9] | [12] | [13] | [17]
inactive: all other assays above

Cc1nccn1CC1CCc2c(c3ccccc3n2C)C1=O (stereo unspecified)
not listed: [5] | [10] | [11] | [12] | [13]
inactive: all other assays above

CCC(=O)c1cccc(Cl)c1
not listed: [5] | [9] | [12] | [13]
inactive: all other assays above

CSc1nc(NC2CC2)nc(NC(C)(C)C)n1
not listed: [10] | [11] | [12] | [13] | [17]
inactive: all other assays above

CO
not listed: [5] | [10] | [11] | [12] | [13] | [17]
inactive: all other assays above

Cc1cc(C)cc(OCC2CNC(=O)O2)c1 (stereo unspecified)
not listed: [10] | [11] | [12] | [13] | [16] | [17]
inactive: all other assays above

N[C@@H](CS)C(=O)O
not listed: [5] | [10] | [11] | [12] | [13] | [17]
inactive: all other assays above

CCCCN(CCO)CCO
not listed: [3] | [5] | [9] | [10] | [11] | [12] | [13]
inactive: all other assays above
